Laboratory results: article PMC5540273 (PLoS ONE, 2017)

How the values were obtained:
Conditions in all cases: concentration: 1 μM, replicates: in singlicate; n = 1
LKB1 = test system: T1, LKB1
T1 construct: gene STK11

LOK = test system: T2, LOK
T2 construct: gene STK10

LRRK2 = test system: LRRK2
LTK = test system: LTK
LYN = test system: LYN
LZK = test system: T3, LZK
T3 construct: gene MAP3K13

MAK = test system: MAK
MAP3K15 = test system: MAP3K15
MAP3K1 = test system: MAP3K1
MAP3K2 = test system: MAP3K2
MAP3K3 = test system: MAP3K3
MAP3K4 = test system: MAP3K4
MAP4K2 = test system: MAP4K2
MAP4K3 = test system: MAP4K3
MAP4K4 = test system: MAP4K4
MAP4K5 = test system: MAP4K5
MAPKAPK2 = test system: MAPKAPK2
MAPKAPK5 = test system: MAPKAPK5
MARK1 = test system: MARK1
MARK2 = test system: MARK2
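Further: KINOMEscan kinase panel screen.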

Row | SMILES | %Inh (LKB1) [%] | %Inh (LOK) [%] | %Inh (LRRK2) [%] | %Inh (LTK) [%] | %Inh (LYN) [%] | %Inh (LZK) [%] | %Inh (MAK) [%] | %Inh (MAP3K15) [%] | %Inh (MAP3K1) [%] | %Inh (MAP3K2) [%] | %Inh (MAP3K3) [%] | %Inh (MAP3K4) [%] | %Inh (MAP4K2) [%] | %Inh (MAP4K3) [%] | %Inh (MAP4K4) [%] | %Inh (MAP4K5) [%] | %Inh (MAPKAPK2) [%] | %Inh (MAPKAPK5) [%] | %Inh (MARK1) [%] | %Inh (MARK2) [%]
1 | O=c1cc(N2CCOCC2)nc2n(Cc3cccc(Cl)c3)ccn12 [GSK2296823] | 0 | 0 | 35 | 0 | 0 | 0 | 0 | 11 | 6 | 8 | 0 | 4 | 0 | 7 | 0 | 0 | 40 | 0 | 0 | 81
2 | COc1ccc(-c2oc3ncnc(N)c3c2-c2ccc(OC)cc2)cc1 [SB-589132] | 28 | 0 | 33 | 0 | 4 | 51 | 11 | 0 | 10 | 0 | 0 | 0 | 0 | 0 | 0 | 0 | 19 | 0 | 0 | 0
3 | Fc1ccc(-c2ncn(CCCNCc3ccccc3)c2-c2ccncc2)cc1 | 27 | 19 | 0 | 0 | 22 | 12 | 5 | 10 | 15 | 0 | 16 | 7 | 14 | 0 | 0 | 12 | 10 | 19 | 0 | 0
4 | C[C@H]1CC[C@@H](C(=O)Nc2ccccc2)CN1c1cc(-c2ccc3c(N)n[nH]c3c2)nc(N)n1 [GSK2283293] | 15 | 0 | 0 | 0 | 0 | 0 | 12 | 0 | 0 | 0 | 34 | 5 | 0 | 0 | 7 | 0 | 22 | 0 | 0 | 0
5 | Cc1ccc(O)cc1Nc1cc(C(F)(F)F)nc2ccc(-c3ccncc3)cc12 [GW630823] | 0 | 5 | 0 | 0 | 1 | 0 | 7 | 0 | 0 | 1 | 0 | 0 | 0 | 0 | 0 | 0 | 0 | 0 | 0 | 9
6 | Clc1cccc(-c2nc(Nc3ccncc3)c3ccccc3n2)c1 [GW873004] | 28 | 59 | 0 | 6 | 0 | 0 | 0 | 0 | 0 | 0 | 20 | 23 | 0 | 0 | 17 | 3 | 0 | 0 | 0 | 0
7 | Oc1ccc2ncnc(Nc3ccc(OCc4ccccc4)cc3)c2c1 [GI262866] | 0 | 0 | 48 | 82 | 0 | 0 | 13 | 20 | 5 | 0 | 0 | 2 | 0 | 11 | 4 | 0 | 16 | 0 | 0 | 0
8 | Clc1ccc(-c2cc(-c3c[nH]nc3-c3ccccn3)ccn2)cc1 [GW681251] | 0 | 30 | 46 | 0 | 0 | 0 | 14 | 0 | 26 | 3 | 0 | 19 | 0 | 0 | 63 | 18 | 13 | 0 | 0 | 0
9 | CCCc1ccc(S(=O)(=O)NC2CCN(c3ccnc(Nc4ccc(OC)cc4)n3)C2)cc1 (centres unmarked) [GSK1379737] | 6 | 0 | 0 | 100 | 0 | 25 | 16 | 0 | 1 | 1 | 0 | 0 | 0 | 0 | 0 | 0 | 29 | 0 | 0 | 0
10 | CCC(CC)(CC)n1cnc2c(N)ncnc21 [SKF-97620] | 70 | 23 | 9 | 6 | 0 | 36 | 12 | 24 | 21 | 40 | 0 | 0 | 25 | 0 | 0 | 0 | 0 | 10 | 24 | 15
